This passage reports Potency results from PubChem BioAssay (NCATS).

A short description of experiment [1]: Quantitative High-Throughput drug screen in 47 multiple myeloma cell lines against the NCATS MIPE library collection: MOLP8_DSMZ cell viability assay (AID 1918977). Further: nearly all actives have a fitted effect of over 45% in size. As to conditions: MOLP8 myeloma viability, CellTiter-Glo ATP luminescence, 48 h; series mostly up to 45.8 µM. In outline: (§1)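 ATP-based CellTiter-Glo luminescence after 48 h drug exposure (37 °C, 5% CO2) of 500 myeloma cells per well. DMSO-only wells set 100% viability, media-only wells 0%; MIPE 4.0 library added by pin tool.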
On the technique in general: ATP-based viability assays read luminescence as a measure of living cells.

Experiment [2] in a line: Quantitative High-Throughput drug screen in 47 multiple myeloma cell lines against the NCATS MIPE library collection: NCIH929_DSMZ cell viability assay (AID 1918978). Further: potency means the concentration at half of the fitted maximal effect; nearly all actives have a fitted effect of over 35% in size. The note with it: NCI-H929 myeloma viability, CellTiter-Glo ATP, 48 h; series mostly up to 45.8 µM. In outline:
as §1

The nature of experiment [3]: Quantitative High-Throughput drug screen in 47 multiple myeloma cell lines against the NCATS MIPE library collection: LP1_DSMZ cell viability assay (AID 1918982). Further: nearly all actives have a fitted effect of over 35% in size. The note with it: LP1 myeloma viability, CellTiter-Glo ATP luminescence, 48 h; series mostly up to 45.8 µM. The procedure, abridged: as §1
Experiment [4] in a line: Quantitative High-Throughput drug screen in 47 multiple myeloma cell lines against the NCATS MIPE library collection: MM1S_ATCC cell viability assay (AID 1918980). Further: potency means the concentration at half of the fitted maximal effect; nearly all actives have a fitted effect of over 45% in size. The note with it: MM1S myeloma viability, CellTiter-Glo ATP luminescence, 48 h; series mostly up to 45.8 µM. In outline: as §1
Experiment [5] is described as follows: Quantitative High-Throughput drug screen in 47 multiple myeloma cell lines against the NCATS MIPE library collection: MM1R_ATCC cell viability assay (AID 1918981). Further: nearly all actives have a fitted effect of over 35% in size. As to conditions: MM1R multiple myeloma cells, CellTiter-Glo viability, 48 h; series mostly up to 45.8 µM. In outline:
as §1

The nature of experiment [6]: Quantitative High-Throughput drug screen in 47 multiple myeloma cell lines against the NCATS MIPE library collection: KMS28PE_JCRB cell viability assay (AID 1918983). Further: nearly all actives have a fitted effect of over 35% in size. As to conditions: KMS28PE multiple myeloma viability, CellTiter-Glo ATP, 48 h; series mostly up to 45.8 µM. In outline: as §1
The nature of experiment [7]: Quantitative High-Throughput drug screen in 47 multiple myeloma cell lines against the NCATS MIPE library collection: L363_DSMZ cell viability assay (AID 1918984). Further: nearly all actives have a fitted effect of over 40% in size. The note with it: L363 myeloma viability, CellTiter-Glo ATP luminescence, 48 h; series mostly up to 45.8 µM. In outline:
as §1

Results filed as inconclusive are left out. The source made the active and inactive calls. The call rests on the fitted dose curve; in most records, active means well fitted curve in the direction sought with a large enough effect; inconclusive means small, poorly fitted or top-dose-only effect, or another doubt; inactive means no such curve, though single readings can be large; an effect the other way counts as inactive or inconclusive.

For the molecule `NC(=O)c1cccc2cn(-c3ccc([C@@H]4CCCNC4)cc3)nc12`, the Potency entry in experiment [1] and in experiment [3] was “inactive” each time. Further, in experiment [2], the Potency is 20.9 µM (active).
`CC=CC1=C(C(=O)O)N2C(=O)[C@H](NC(=O)[C@H](N)c3ccc(O)cc3)[C@@H]2SC1`: the Potency entry in experiment [1], in experiment [5], in experiment [6] and in experiment [7] was “inactive” each time. Further, the Potency in experiment [4] is 14.8 µM (active).
